Test [1] deals with Peptidyl-prolyl cis-trans isomerase NIMA-interacting 1 (Homo sapiens) (UniProt Q13526). The experiment in a line: qHTS Validation Assay to Find Inhibitors of Pin1 (AID 504536; active = well fitted inhibition curve with a large enough effect in the polarisation, with a control signal flat, not every such curve was filed as active; the % refers to the polarisation; note: potency is the fitted concentration of half-maximal effect). In outline:
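Fluorescence polarization competition: compounds (titration) displace HiFluor-488-labeled Pin1-1b peptide from Pin1 (0.3 uM final) in pH 7.5 HEPES buffer with DTT, 10 min at room temperature; %Activity normalized to no-enzyme wells, curves fitted.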

The target in test [2] is Phosphoglycerate kinase, glycosomal (Trypanosoma brucei brucei) (UniProt P07378). Kind of test: qHTS Validation Assay to Find Inhibitors of Phosphoglycerate Kinase (AID 504547).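 Note: control wells lack PGK and mark full inhibition.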 In outline: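 PGK activity was coupled to GAPDH (100nM final), which generates the unstable substrate 1,3-bisphosphoglycerate in-well. Reactions ran 60 minutes at room temperature in 100mM TEA pH 7.6, 5mM MgCl2, 0.01% Tween-20, then Kinase-Glo Plus luminescence was read.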
Phosphoglycerate kinase, glycosomal (Trypanosoma brucei brucei), sequence (P07378 whole entry, looked up): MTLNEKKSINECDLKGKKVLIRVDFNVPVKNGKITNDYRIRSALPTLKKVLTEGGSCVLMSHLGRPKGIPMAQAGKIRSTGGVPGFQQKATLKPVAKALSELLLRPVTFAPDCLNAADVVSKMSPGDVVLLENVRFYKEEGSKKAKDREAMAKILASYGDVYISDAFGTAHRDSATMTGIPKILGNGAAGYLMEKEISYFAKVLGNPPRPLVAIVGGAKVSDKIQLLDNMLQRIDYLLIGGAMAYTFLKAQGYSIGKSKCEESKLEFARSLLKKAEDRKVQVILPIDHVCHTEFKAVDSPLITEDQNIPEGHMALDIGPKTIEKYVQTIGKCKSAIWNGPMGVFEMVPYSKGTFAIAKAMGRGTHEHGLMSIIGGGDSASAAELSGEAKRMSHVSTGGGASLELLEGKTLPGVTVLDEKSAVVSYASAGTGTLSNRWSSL

Test [3] addresses phosphoglycerate mutase (Leishmania major) (UniProt Q4Q090). The experiment in a line: qHTS Validation Assay to Find Inhibitors of Phosphoglycerate Mutase (AID 504548). Note: series mostly up to about 58 µM; % is set by controls: 0 for no effect and ±100 for the full control effect. The settings on record: Potency: inhibition qHTS. In outline:
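Luminescent end-point read-out via Kinase-GloPlus after a 10-minute development. Reaction: 1.25nM Leishmania major PGAM with substrate and compound, 45 minutes at room temperature in TEA buffer (pH 7.6) with MgCl2 and Tween-20.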
For orientation: In qHTS, concentration-response curves come from the screen itself.

Test [4] deals with Ubiquitin carboxyl-terminal hydrolase 1 (Homo sapiens) (UniProt O94782). Kind of test: Inhibitors of USP1/UAF1: Pilot qHTS (AID 504865). Note: nearly all actives have a fitted effect of over 35% in size. Note: potency is the fitted concentration of half-maximal effect. In short, it runs like this: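 In 50mM HEPES pH 7.8 containing 0.5mM EDTA, 1mM TCEP, 0.1 mg/ml BSA and 0.01% Tween-20, 1nM USP1/UAF1 is exposed to compound for 15 min, then Ub-Rho (150nM final) is added and fluorescence is read over time.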
Ubiquitin carboxyl-terminal hydrolase 1 (Homo sapiens), sequence (O94782 whole entry, looked up): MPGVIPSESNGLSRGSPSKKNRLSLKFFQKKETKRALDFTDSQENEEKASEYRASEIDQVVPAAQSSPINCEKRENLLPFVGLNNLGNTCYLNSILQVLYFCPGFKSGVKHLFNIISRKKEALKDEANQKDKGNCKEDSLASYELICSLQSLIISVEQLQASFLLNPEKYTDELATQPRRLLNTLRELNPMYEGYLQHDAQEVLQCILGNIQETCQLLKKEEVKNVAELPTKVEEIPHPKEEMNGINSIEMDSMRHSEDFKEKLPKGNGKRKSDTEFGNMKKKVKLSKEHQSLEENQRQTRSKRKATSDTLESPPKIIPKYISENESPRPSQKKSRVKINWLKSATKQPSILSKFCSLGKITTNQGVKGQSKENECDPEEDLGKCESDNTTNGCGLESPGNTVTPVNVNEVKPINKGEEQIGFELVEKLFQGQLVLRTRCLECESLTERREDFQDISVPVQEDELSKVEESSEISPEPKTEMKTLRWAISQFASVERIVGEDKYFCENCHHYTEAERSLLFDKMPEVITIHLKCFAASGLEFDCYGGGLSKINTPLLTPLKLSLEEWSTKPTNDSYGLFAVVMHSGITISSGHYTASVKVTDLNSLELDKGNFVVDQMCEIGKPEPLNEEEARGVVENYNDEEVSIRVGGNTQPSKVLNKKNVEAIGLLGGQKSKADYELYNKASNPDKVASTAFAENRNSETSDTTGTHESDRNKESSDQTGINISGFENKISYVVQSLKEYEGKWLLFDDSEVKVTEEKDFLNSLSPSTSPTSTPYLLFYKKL
Test [5] can be described thus: qHTS for Inhibitors of ATXN expression: Validation of Cytotoxic Assay (AID 588349). Note: % is set by controls: 0 for no effect and ±100 for the full control effect. In outline:
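HEK293 cells treated with titrated compound for 72 hr at 37 degrees C; viability read as intracellular ATP by CellTiter Glo luminescence.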

A short description of test [6]: qHTS for Inhibitors of ATXN expression: Validation (AID 588378). Note: series mostly up to about 57 µM; % is set by controls: 0 for no effect and ±100 for the full control effect; nearly all actives have a fitted effect of over 75% in size. In outline: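 Compounds were pinned onto attached HEK293 cells carrying an ATXN2-firefly luciferase construct and incubated 24 hrs at 37 degrees C. Each well then received a fluorescent viability reagent followed by luciferase substrate for end-point luminescence.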
Test [7] concerns the target Estrogen receptor (Homo sapiens) (UniProt P03372). The experiment in a line: qHTS assay for small molecule antagonists of estrogen receptor alpha signaling (AID 588513; active = well fitted curve in the direction sought with a large enough effect in the signal ratio, with a control signal flat, not every such curve was filed as active; the % refers to the signal ratio; note: % is set by controls: 0 for no effect and ±100 for the full control effect). In short, it runs like this: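 Fluorescence from CCF4 substrate after 2 h at room temperature gave reporter activity; cells had been exposed to compound and 0.5nM 17-beta-estradiol for 18 h at 37 C. Hill-equation fitting yielded IC50 and maximal response.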

Test [8] has the same target. The experiment in a line: qHTS assay for small molecule agonists of estrogen receptor alpha signaling (AID 588514; calls by dose curve;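 note: 0% = vehicle only and 100% = reference agonist; nearly all actives have a fitted effect of over 70% in size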). In outline: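 ER-alpha-UAS-bla GripTite HEK293 cells, 5000/well in 2% charcoal/dextran-stripped FBS medium, treated with compound titrations 18 h at 37 C. CCF4 beta-lactamase read by fluorescence after 2 h RT; normalised to 20 nM 17-beta-estradiol (100%) and DMSO (0%), Hill fit for EC50 and efficacy.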

Test [9] addresses Bile acid receptor (Homo sapiens) (UniProt Q96RI1). The experiment in a line: qHTS assay for small molecule antagonists of farnesoid X receptor signaling (AID 588526; calls by dose curve; note: % is set by controls: 0 for no effect and ±100 for the full control effect). In outline: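 Antagonist mode: titrated compounds tested against chenodeoxycholic acid stimulation (normalized to 50 uM CDCA and DMSO) in GeneBLAzer HEK293T cells for 16 h. Beta-lactamase read by CCF4 fluorescence; IC50 from Hill fits.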

The target of test [10] is Glucocorticoid receptor (Homo sapiens) (UniProt P04150). Kind of test: qHTS assay for small molecule agonists of glucocorticoid receptor signaling (AID 588532; active = well fitted curve in the direction sought with a large enough effect in the signal ratio, with a control signal flat; the % refers to the signal ratio;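 note: 100% = dexamethasone at 0.1 µM and 0% = DMSO only wells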). The conditions noted are these: HeLa MMTV-bla, beta-lactamase ratio, agonist, 18 h; stronger effect = higher value; percent of dexamethasone control, DMSO zero. In short, it runs like this:
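Cells were plated and rested 3-5 h at 37 C, compounds were added in titration and incubated 18 h, then CCF4 substrate was loaded for 2 h at RT before reading blue/green fluorescence. EC50 came from Hill-equation fitting.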

Test [11] has the same target. Kind of test: qHTS assay for small molecule antagonists of glucocorticoid receptor signaling (AID 588533; active = well fitted inhibition curve with a large enough effect in the signal ratio, with a control signal flat, not every such curve was filed as active; the % refers to the signal ratio). In outline:
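Antagonist-mode qHTS: compound titrations added to GRE-bla HeLa cells, then dexamethasone 2 nM final; 18 h, 37 C. CCF4 FRET fluorescence normalized to dexamethasone and DMSO; IC50 from Hill fit.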

A short description of test [12]: qHTS assay for small molecule antagonists of peroxisome proliferator-activated receptor delta signaling (AID 588535; active = well fitted inhibition curve with a large enough effect in the signal ratio, with a control signal flat, not every such curve was filed as active; the % refers to the signal ratio;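 for max response: cells co-treated with a PPAR-delta agonist as stimulator during compound exposure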). The conditions noted are these: HEK293T PPARd-UAS-bla, beta-lactamase FRET ratio, 18 h; 460 nm channel. In short, it runs like this:
(§1)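 Antagonist-mode beta-lactamase reporter (GeneBLAzer PPAR-delta-UAS-bla) in HEK293T cells, 2% charcoal/dextran FBS, 4000 cells/well. Compound titrations, 18 h at 37 C; CCF4 ratio read, IC50 and efficacy from Hill fits.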

Test [13] concerns the target Peroxisome proliferator-activated receptor delta (Homo sapiens) (UniProt Q03181). Described as above. In outline: as §1

Records with an inconclusive call do not appear. Active and inactive are the calls of the source. Unless noted, calls come from the whole dose curve; as a rule, active = well fitted curve in the direction sought with a large enough effect; inconclusive = small, poorly fitted or top-dose-only effect, or another doubt; inactive = no such curve, though single readings can be large; an effect the other way counts as inactive or inconclusive.

From PubChem BioAssay (NCATS) come the findings set out here.

phosphoglycerate mutase (Leishmania major), sequence (Q4Q090 1-553): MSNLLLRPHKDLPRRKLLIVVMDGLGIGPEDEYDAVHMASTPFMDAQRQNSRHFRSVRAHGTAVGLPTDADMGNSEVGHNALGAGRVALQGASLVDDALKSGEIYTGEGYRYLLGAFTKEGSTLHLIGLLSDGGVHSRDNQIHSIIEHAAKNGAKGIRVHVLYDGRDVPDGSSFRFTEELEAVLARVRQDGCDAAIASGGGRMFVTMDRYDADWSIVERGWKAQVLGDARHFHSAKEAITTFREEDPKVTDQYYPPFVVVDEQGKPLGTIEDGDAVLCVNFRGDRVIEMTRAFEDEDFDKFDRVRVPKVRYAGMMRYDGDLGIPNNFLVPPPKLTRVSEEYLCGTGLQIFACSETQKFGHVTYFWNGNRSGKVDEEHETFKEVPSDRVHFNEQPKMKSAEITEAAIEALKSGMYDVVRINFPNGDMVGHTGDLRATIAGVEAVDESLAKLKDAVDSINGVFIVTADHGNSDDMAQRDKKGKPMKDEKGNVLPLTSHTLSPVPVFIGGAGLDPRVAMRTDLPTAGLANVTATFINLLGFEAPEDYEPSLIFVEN
Peptidyl-prolyl cis-trans isomerase NIMA-interacting 1 (Homo sapiens), sequence (Q13526 whole entry, looked up): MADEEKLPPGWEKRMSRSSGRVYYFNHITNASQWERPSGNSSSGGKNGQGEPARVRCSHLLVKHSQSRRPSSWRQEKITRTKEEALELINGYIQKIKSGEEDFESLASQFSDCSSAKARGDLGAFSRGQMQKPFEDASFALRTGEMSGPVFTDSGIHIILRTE
Estrogen receptor (Homo sapiens), sequence (P03372 whole entry, looked up): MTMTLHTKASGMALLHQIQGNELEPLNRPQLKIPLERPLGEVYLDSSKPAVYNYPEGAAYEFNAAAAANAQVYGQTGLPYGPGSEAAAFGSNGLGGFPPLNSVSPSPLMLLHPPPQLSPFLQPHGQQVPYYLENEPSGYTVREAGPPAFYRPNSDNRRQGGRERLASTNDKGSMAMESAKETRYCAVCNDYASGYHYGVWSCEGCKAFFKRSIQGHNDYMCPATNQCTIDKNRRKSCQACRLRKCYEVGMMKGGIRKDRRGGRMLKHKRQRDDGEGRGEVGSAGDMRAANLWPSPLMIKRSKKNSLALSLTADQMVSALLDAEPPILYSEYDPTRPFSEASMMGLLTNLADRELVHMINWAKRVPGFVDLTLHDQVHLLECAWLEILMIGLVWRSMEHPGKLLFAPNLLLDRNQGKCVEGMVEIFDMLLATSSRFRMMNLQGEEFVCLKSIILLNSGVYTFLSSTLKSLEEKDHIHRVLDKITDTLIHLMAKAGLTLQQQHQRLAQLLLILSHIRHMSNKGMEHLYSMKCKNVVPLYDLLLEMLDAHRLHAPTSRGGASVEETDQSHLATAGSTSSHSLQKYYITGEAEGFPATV
Glucocorticoid receptor (Homo sapiens), sequence (P04150 whole entry, looked up): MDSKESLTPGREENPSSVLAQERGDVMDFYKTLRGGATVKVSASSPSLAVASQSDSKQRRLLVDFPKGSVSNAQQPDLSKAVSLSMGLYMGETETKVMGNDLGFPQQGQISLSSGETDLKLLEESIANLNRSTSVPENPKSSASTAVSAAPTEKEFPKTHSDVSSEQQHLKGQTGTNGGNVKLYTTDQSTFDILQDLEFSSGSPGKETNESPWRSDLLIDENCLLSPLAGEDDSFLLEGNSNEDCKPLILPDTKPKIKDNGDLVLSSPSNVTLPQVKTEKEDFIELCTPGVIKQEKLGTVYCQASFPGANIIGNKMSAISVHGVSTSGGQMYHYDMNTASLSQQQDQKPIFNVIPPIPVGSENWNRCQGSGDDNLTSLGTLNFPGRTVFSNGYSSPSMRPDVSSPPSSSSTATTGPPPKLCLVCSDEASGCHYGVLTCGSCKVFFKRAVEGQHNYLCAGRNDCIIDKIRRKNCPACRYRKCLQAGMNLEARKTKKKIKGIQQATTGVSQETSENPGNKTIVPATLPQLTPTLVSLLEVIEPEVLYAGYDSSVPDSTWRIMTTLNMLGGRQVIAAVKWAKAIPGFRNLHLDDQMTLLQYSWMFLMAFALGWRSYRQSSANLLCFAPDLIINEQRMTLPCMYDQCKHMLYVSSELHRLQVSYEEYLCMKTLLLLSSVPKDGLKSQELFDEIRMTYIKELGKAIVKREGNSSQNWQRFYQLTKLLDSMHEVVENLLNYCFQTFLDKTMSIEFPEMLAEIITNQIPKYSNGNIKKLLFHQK
Bile acid receptor (Homo sapiens), sequence (Q96RI1 whole entry, looked up): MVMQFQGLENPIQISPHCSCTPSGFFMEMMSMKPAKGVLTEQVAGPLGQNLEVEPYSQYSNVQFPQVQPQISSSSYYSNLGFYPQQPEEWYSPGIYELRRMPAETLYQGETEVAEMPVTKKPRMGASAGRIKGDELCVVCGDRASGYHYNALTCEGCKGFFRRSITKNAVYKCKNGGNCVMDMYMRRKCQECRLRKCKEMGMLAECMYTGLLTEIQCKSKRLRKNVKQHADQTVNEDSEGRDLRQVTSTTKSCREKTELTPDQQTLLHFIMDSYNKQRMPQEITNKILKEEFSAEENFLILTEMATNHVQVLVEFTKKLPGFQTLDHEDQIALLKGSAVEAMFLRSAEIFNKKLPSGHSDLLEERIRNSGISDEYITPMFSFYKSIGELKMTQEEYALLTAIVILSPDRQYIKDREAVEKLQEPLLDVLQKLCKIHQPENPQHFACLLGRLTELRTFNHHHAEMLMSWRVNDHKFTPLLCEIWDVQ
Peroxisome proliferator-activated receptor delta (Homo sapiens), sequence (Q03181 whole entry, looked up): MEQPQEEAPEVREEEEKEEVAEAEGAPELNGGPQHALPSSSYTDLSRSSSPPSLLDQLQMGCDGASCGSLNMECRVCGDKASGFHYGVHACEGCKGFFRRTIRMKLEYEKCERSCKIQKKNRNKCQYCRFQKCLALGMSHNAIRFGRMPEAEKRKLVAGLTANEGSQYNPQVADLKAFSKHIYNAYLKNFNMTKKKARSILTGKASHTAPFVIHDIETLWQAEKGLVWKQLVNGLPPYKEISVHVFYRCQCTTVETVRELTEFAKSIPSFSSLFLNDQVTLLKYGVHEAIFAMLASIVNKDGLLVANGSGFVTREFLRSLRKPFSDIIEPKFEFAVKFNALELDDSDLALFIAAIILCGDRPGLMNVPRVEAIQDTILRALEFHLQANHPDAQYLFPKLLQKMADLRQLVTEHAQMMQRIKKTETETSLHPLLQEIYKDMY

For `OC[C@H]1O[C@@H](n2cnc3c(NC4CCCC4)ncnc32)[C@H](O)[C@@H]1O`, the Potency entry in test [1], in [2], in [3], in test [4] and in test [5] was “inactive” each time.

Turning to `N[C@@H](CC(=O)O)C(=O)O`, the Potency entry in [1], in test [2], in test [3], in test [4], in test [5] and in [6] was “inactive” in each case.

Take `CC(=O)N[C@H](C(=O)O)C(C)(C)SN=O`: the Potency result in test [1], in [2], in [3], in test [4], in test [5] and in [6] was “inactive” in each case.

Consider `Fc1ccc(C(OCCCc2cnc[nH]2)c2ccc(F)cc2)cc1`, for which the Potency result in [1], in [2], in [3] and in test [5] was “inactive” throughout.

On to `CCCn1c(=O)c2[nH]c(-c3ccc(OCC(=O)NCCN)cc3)nc2n(CCC)c1=O`, for which the Potency entry in [1], in [2], in test [3], in [4] and in test [6] was “inactive” in each case.

`O=C(Nc1ccccc1)c1cc([N+](=O)[O-])ccc1Cl`: the Potency entry in [1], in test [2], in [3], in [4], in test [5] and in test [6] was “inactive” throughout. In addition, the Potency entry in test [8], in test [11] and in test [13] was “inactive” in each case. The compound was called inactive in test [7] and in [9]. The activation in test [10] was -2.03% (inactive). In [12], the max response worked out at 15.1%.

For the compound `CC(C)NC[C@H](O)COc1cccc2[nH]ccc12`, the Potency result in [1], in test [2], in test [3], in test [4] and in test [6] was “inactive” each time.

Take `CN1CC(=O)N/C1=N/C(=O)Nc1cccc(Cl)c1`: the Potency entry in test [1], in test [2], in [3], in test [4] and in [6] was “inactive” each time.

Turning to `O=C(O)c1cc(=O)c2ccccc2[nH]1`, the Potency result in test [1], in test [2], in test [3], in test [4], in test [5] and in test [6] was “inactive” each time.

For the compound `Cc1ccccc1CNc1ncnc2c1ncn2C1OC(CO)C(O)C1O` (stereo unspecified), the Potency entry in test [1], in test [2], in test [3], in test [4], in [5] and in [6] was “inactive” each time.

As for `C[N+]1(C)CCC(OC(=O)C(c2ccccc2)c2ccccc2)CC1`, the Potency result in test [1], in test [2], in test [3], in test [4] and in test [6] was “inactive” in each case.

In the case of `COc1cc(SC)ccc1C(=O)N1CCC(Cc2ccccc2)CC1`, the Potency entry in test [1], in [2], in test [3] and in [5] was “inactive” in each case.

`C[C@@H](CN1CCC(Cc2ccccc2)CC1)[C@@H](O)c1ccc(O)cc1`: the Potency result in [1], in test [2], in test [3], in [4] and in test [6] was “inactive” throughout.

For `NC(=O)C1=CN(C2OC(COP(=O)(O)OP(=O)(O)OC[C@H]3O[C@@H](n4cnc5c(N)ncnc54)[C@H](OP(=O)(O)O)[C@@H]3O)C(O)C2O)C=CC1` (stereo partly specified), the Potency in [1] was 5.36 µM (active). Further, the Potency entry in test [2], in [3], in test [4], in test [5] and in test [6] was “inactive” throughout.

Consider `O=C(c1ccc(Cl)cc1)N1CCN(c2ccc([N+](=O)[O-])c3ncccc23)CC1`, for which the Potency result in test [1], in test [2], in [3], in test [4] and in [6] was “inactive” in each case.

In the case of `C[C@@H](NC(=O)/C(C#N)=C/c1ccc(O)c(O)c1)c1ccccc1`, the Potency entry in [1], in [2], in test [3], in [4] and in test [6] was “inactive” each time.

As for `O=C(O)CC[C@@H](C(=O)O)N1C(=O)c2ccccc2C1=O`, the Potency entry in test [1], in test [2], in test [3], in [4] and in test [6] was “inactive” in each case.

In the case of `CCNC(=O)[C@H]1O[C@@H](n2cnc3c(N)nc(NCCc4ccc(CCC(=O)O)cc4)nc32)[C@H](O)[C@@H]1O`, the Potency entry in [1], in [2], in test [3], in test [4] and in test [6] was “inactive” throughout.

For the compound `CN1C2CC(OC(=O)[C@H](CO)c3ccccc3)CC1C1OC12` (stereo partly specified), the Potency entry in test [1], in test [2], in [3] and in test [5] was “inactive” each time.

With `NC(=S)c1ccc[n+]([C@@H]2O[C@@H](COP(=O)([O-])OP(=O)(O)OC[C@H]3O[C@@H](n4cnc5c(N)ncnc54)[C@H](OP(=O)(O)O)[C@@H]3O)C(O)C2O)c1` (stereo partly specified), the Potency in test [1] is 19 µM (active). The Potency result in test [2], in [3], in test [4] and in [6] was “inactive” throughout.

On to `NCCCCCCCCCCN`, for which the Potency entry in test [1], in test [2], in test [3], in [4] and in [6] was “inactive” in each case.

With `COc1ccccc1CNCCCCCCNCCCCCCCCNCCCCCCNCc1ccccc1OC`, the Potency result in test [1], in test [2], in test [3], in test [4] and in test [6] was “inactive” throughout.

For the compound `NC(=O)C(=O)O`, the Potency result in test [1], in test [2], in [3], in test [4] and in test [6] was “inactive” throughout.

Consider `COc1ccccc1N1CCN(CCN(C(=O)c2ccc(I)cc2)c2ccccn2)CC1`, for which the Potency entry in [1], in test [2], in test [3], in test [4] and in [6] was “inactive” each time.

In the case of `C=CC(=O)c1ccc(CCCCCC)cc1`, the Potency result in [1], in test [2], in [3], in test [5] and in test [6] was “inactive” each time. For the same compound, the Potency in test [4] is 56.2 µM (active).

Regarding `CCCCC#Cc1nc(NC)c2ncn([C@@H]3O[C@H](CO)[C@@H](O)[C@H]3O)c2n1`, the Potency entry in test [1], in test [2], in [3], in test [4] and in [6] was “inactive” throughout.

On to `Cc1ccc(C(=O)O[C@H](C(=O)O)[C@@H](OC(=O)c2ccc(C)cc2)C(=O)O)cc1` (tested in a mixture with another compound), for which the Potency result in test [1], in [2], in [3], in [4] and in test [6] was “inactive” in each case.
